Here are results for 39 compounds from PubChem BioAssay AID1069 (NMMLSC, 2008).

Calls of active or inactive are those of the source.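 How the source made its calls: active means high combined rank on largest and smallest cell-count-weighted shift across three tests, rank score above 45, floors 50 and 25 (some results past the limit were not filed as active); inactive means the rest.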

A short description of this test: LNCaP granularity increase inducers, single-point recheck – cell-based, side scatter shift, flow cytometry, confirmation (AID 1069).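 Further: LNCaP human prostate cancer cells in low-serum medium with charcoal-stripped FBS; percent of cells with raised granularity gated so DMSO controls show 10%.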 The note with it: LNCaP differentiation, 4 d, stronger effect = higher value. (In general: In flow cytometry, cells or beads pass a laser one at a time.)

Consider `N#CC(C(=O)c1ccco1)c1ccccn1` (stereo not drawn), for which the side scatter shift runs as follows: (at 100 µM) 2.5% (inactive); (side scatter shift, at 10 µM) 10.3%.

Turning to `Cn1nc(-c2ccc(Cl)cc2)c2cc(C(=O)NCCCN3CCCC3)sc21`, the side scatter shift (at 100 µM) was 31.6% (active) and the side scatter shift (side scatter shift, at 10 µM) stood at 66.5%.

Turning to `COc1ccc(-c2noc(CCC(=O)NCCCN3CCC(Cc4ccccc4)CC3)n2)cc1`, the side scatter shift reads like this: (at 100 µM) 21.7% (inactive); (side scatter shift, at 10 µM) 28.6%.

On to `Cc1ccc(C)c(N2CCN(C(=O)CCNC(=O)Cn3ccc4ccccc4c3=O)CC2)c1`, for which the side scatter shift runs as follows: (at 100 µM) 25% (inactive); (side scatter shift, at 10 µM) 10%.

Turning to `O=C(NCCCN1CCN(c2ccccc2F)CC1)C1CCN(S(=O)(=O)c2cccs2)CC1`, the side scatter shift is 22.7% (inactive) (at 100 µM) and 3.7% (side scatter shift, at 10 µM).

With `COc1ccc(N2CCN(CCCNC(=O)C3CCCN(S(=O)(=O)c4cnc[nH]4)C3)CC2)cc1` (stereo not drawn), the side scatter shift is, setting by setting: (at 100 µM) 32.3% (inactive); (side scatter shift, at 10 µM) 4.05%.

Regarding `CSc1nc2ccc(Nc3nc(N4CCOCC4)nc(N4CCOCC4)n3)cc2s1`, the side scatter shift by setting is: (at 100 µM) 14.6% (inactive); (side scatter shift, at 10 µM) 5.1%.

As for `Cc1oc(-c2ccccc2F)nc1CN1CCC(C(=O)NC2CCCCCCC2)CC1`, the side scatter shift is, setting by setting: (at 100 µM) 16.7% (inactive); (side scatter shift, at 10 µM) 9.45%.

Consider `O=C(NCCCN1CCN(c2cccc(Cl)c2)CC1)C1CCC(=O)N1Cc1ccccc1Cl` (stereo not drawn), for which the side scatter shift by setting is: (at 100 µM) 33.3% (inactive); (side scatter shift, at 10 µM) 11.4%.

Take `O=C(CSc1nc2c(c(=O)n1-c1ccc(F)cc1)SCC2)NCC1CCCO1` (stereo not drawn): the side scatter shift is 19.8% (inactive) (at 100 µM) and 3.9% (side scatter shift, at 10 µM).

As to `Cn1c(=O)n(C)c2cc(CN3C(=O)OC(C)(C)C3(C)O)ccc21` (stereo not drawn), the side scatter shift is 7.1% (inactive) (at 100 µM) and 2.45% (side scatter shift, at 10 µM).

In the case of `Cn1c(C(=O)NCCN2CCN(c3ccccc3F)CC2)cc2c(=O)n(C)c3ccccc3c21`, the side scatter shift is 50% (inactive) (at 100 µM) and 7.7% (side scatter shift, at 10 µM).

For `CCc1ccc(-c2nc(CN3CCC(C(=O)N4CCN(c5ccccn5)CC4)CC3)c(C)o2)cc1`, the side scatter shift is 30% (inactive) (at 100 µM) and 32.4% (side scatter shift, at 10 µM).

With `Cc1oc(-c2ccc(Cl)cc2)nc1CN1CCCC(C(=O)NCCCN2CCCC2=O)C1` (stereo not drawn), the side scatter shift (at 100 µM) was 14% (inactive) and the side scatter shift (side scatter shift, at 10 µM) stood at 13.6%.

On to `CCOC(=O)N1CCN(S(=O)(=O)c2ccc(C(=O)Nc3nc4ccccc4s3)cc2)CC1`, for which the side scatter shift (at 100 µM) is 11.7% (inactive) and the side scatter shift (side scatter shift, at 10 µM) is 5.15%.

On to `Cc1ccc(-n2nc3cc(Cl)c(NC(=O)c4ccco4)cc3n2)cc1`, for which the side scatter shift reads like this: (at 100 µM) 20.7% (inactive); (side scatter shift, at 10 µM) 2.8%.

As to `O=C(Cc1coc(-c2ccc(F)cc2)n1)N1CCOCC1`, the side scatter shift is, setting by setting: (at 100 µM) 9.7% (inactive); (side scatter shift, at 10 µM) 2.15%.

On to `Cc1ccc(S(=O)(=O)NCCCCC(NC(=O)OC(C)(C)C)C(=O)O)cc1` (stereo not drawn) (tested in a mixture with another compound), for which the side scatter shift was 8.9% (inactive) (at 100 µM) and 5.45% (side scatter shift, at 10 µM).

As to `Cc1cc(=O)oc(C)c1C(=O)NCCCN1CCN(c2ccc(F)cc2)CC1`, the side scatter shift is 8.5% (inactive) (at 100 µM) and 5.05% (side scatter shift, at 10 µM).

In the case of `Cc1oc(-c2cccc(Cl)c2)nc1CN1CCC(C(=O)NCC2CCCO2)CC1` (stereo not drawn), the side scatter shift reads like this: (at 100 µM) 33.9% (inactive); (side scatter shift, at 10 µM) 8.8%.

As for `CCC(C)NC(=O)c1cn(C)c(=O)c2cc(OC)c(OC)cc12` (stereo not drawn), the side scatter shift runs as follows: (at 100 µM) 25.6% (inactive); (side scatter shift, at 10 µM) 5.2%.

As for `CCCN(CCC)CCNC(=O)C1CCN(Cc2nc(-c3ccc(Cl)cc3)oc2C)CC1`, the side scatter shift (at 100 µM) is 76.4% (active) and the side scatter shift (side scatter shift, at 10 µM) was found to be 74%.

Take `Nc1ccc(-n2ccnc2)cc1`: the side scatter shift runs as follows: (at 100 µM) 37.6% (inactive); (side scatter shift, at 10 µM) 7.5%.

For the compound `CC(C)CCNC(=O)C1CCN(c2nc3ccccc3o2)CC1`, the side scatter shift (at 100 µM) is 28.8% (inactive) and the side scatter shift (side scatter shift, at 10 µM) was found to be 7.65%.

On to `Cc1ccc(Nc2cc(=O)n(C3CCCCC3)c(=O)[nH]2)cc1C`, for which the side scatter shift is 0% (inactive) (at 100 µM) and 10.6% (side scatter shift, at 10 µM).

Take `COc1ccc(NC(=O)NCCCN2CCN(c3cc(C)ccc3C)CC2)cc1`: the side scatter shift is 0% (inactive) (at 100 µM) and 7.1% (side scatter shift, at 10 µM).

As to `Cc1cc(=O)n2nc(N3CCCC(C(=O)NCCCN4CCc5ccccc5C4)C3)sc2n1` (stereo not drawn), the side scatter shift runs as follows: (at 100 µM) 17.4% (inactive); (side scatter shift, at 10 µM) 9.3%.

Turning to `Cc1cccc(-c2nc(CN3CCCC(C(=O)NC4CCCC4)C3)c(C)o2)c1` (stereo not drawn), the side scatter shift is, setting by setting: (at 100 µM) 13.8% (inactive); (side scatter shift, at 10 µM) 8.5%.

As for `CN(C)c1ccc(CNC2CC(C)(C)NC(C)(C)C2)cc1`, the side scatter shift is, setting by setting: (at 100 µM) 49.2% (active); (side scatter shift, at 10 µM) 10.6%.

Take `Cc1ccc(NC(=O)N2CCCN(Cc3ccc(F)cc3)C2)cc1C`: the side scatter shift is 15.4% (inactive) (at 100 µM) and 28.2% (side scatter shift, at 10 µM).

For `Cc1ccc2c(c1)-c1c(cnn1CC(=O)Nc1ccccc1N1CCN(C)CC1)CO2`, the side scatter shift reads like this: (at 100 µM) 9.6% (active); (side scatter shift, at 10 µM) 38%.

As for `O=C(NCCCN1CCN(c2cccc(Cl)c2)CC1)c1nc(-c2ccncc2)no1`, the side scatter shift by setting is: (at 100 µM) 36.1% (inactive); (side scatter shift, at 10 µM) 2.15%.

On to `COCCNC(=O)CC(NS(=O)(=O)c1ccc(NC(C)=O)cc1)C(C)C` (stereo not drawn), for which the side scatter shift (at 100 µM) is 6.3% (inactive) and the side scatter shift (side scatter shift, at 10 µM) came to 9.45%.

In the case of `CCCc1cc(-c2n[nH]c(C)c2-c2ccc(C(=O)OCC)o2)c(O)cc1O`, the side scatter shift reads like this: (at 100 µM) 42.9% (inactive); (side scatter shift, at 10 µM) 5.15%.

Regarding `COc1cc2c(C(=O)NCCCN3CCN(c4cccc(Cl)c4)CC3)cn(C)c(=O)c2cc1OC`, the side scatter shift (at 100 µM) is 53.3% (inactive) and the side scatter shift (side scatter shift, at 10 µM) is 15.4%.

`O=C(NC1CCCC1)C1CCN(S(=O)(=O)c2cccc3cccnc23)CC1`: the side scatter shift was 15.9% (inactive) (at 100 µM) and 1.65% (side scatter shift, at 10 µM).

As for `O=C1CCCc2c1cc(C(=O)NC1CCSC1=O)c(=O)n2-c1ccccc1` (stereo not drawn), the side scatter shift reads like this: (at 100 µM) 5.9% (inactive); (side scatter shift, at 10 µM) 4.8%.

In the case of `COc1ccc(-n2c(C)nc3c(cnn3-c3ccc(Cl)cc3)c2=O)cc1`, the side scatter shift reads like this: (at 100 µM) 4.4% (inactive); (side scatter shift, at 10 µM) 5.6%.

`COc1ccc(-c2noc(CCC(=O)NCCCN3CCC(C)CC3)n2)cc1`: the side scatter shift is 23.8% (inactive) (at 100 µM) and 4.9% (side scatter shift, at 10 µM).
